Screening results from PubChem.
TDP1 cell CPT: growth inhibition of DT40 Tdp1-/-;hTDP1 cells with camptothecin (screen for TDP1 inhibitors); Potency, µM (series often up to 46.2 µM), inactives show at the top dose activity change, negative = growth inhibition, usual class: inhibitors; chicken DT40 Tdp1-/-;hTDP1 cells + 20 nM CPT, ATP luminescence, 48 h; 420,000 compounds, 12% hits; note: potency is the fitted concentration of half-maximal effect; nearly all actives have a fitted effect of over 55% in size
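Chicken DT40 Tdp1-/- cells complemented with human TDP1, 400 cells/well, exposed to compounds plus 20 nM camptothecin for at least 48 h at 37 C; viability read as ATP content by CellTiter-Glo luminescence.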
IL-1B inflam inh: inhibitors of inflammasome signaling (IL-1 beta secretion) | THP-1 LPS/ATP IL-1B secretion, AlphaLISA, 16 h; hits give low values | activity change, % at 57.5 µM | 360,000 compounds, 4.7% hits; in the data active = activity change below about -50%; inconclusive = mostly about -30% to -49%
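Secreted IL-1B measured by AlphaLISA bead assay after 16 h compound exposure of THP-1 cells; compounds (final up to 57.5 uM) added 1 h before LPS (250 ng/mL) and ATP (1.25 mM) stimulation; lower signal means less secretion.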
HT1080-NT tox: kills 2HG-producing HT-1080-NT fibrosarcoma cells | HT-1080-NT fibrosarcoma viability, CellTiter-Glo ATP luminescence, 48 h | Potency, µM (top dose mostly 46.1 µM), for inactives: at the highest dose activity, negative = less viability, most hits filed as cytotoxic | 360,000 compounds, 1.6% hits;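 note: NT is the 2HG producing partner of a matched IDH1 knockdown line; potency is the fitted concentration of half-maximal effect; 0% = DMSO-treated cells and -100% = media-only wells without cells; nearly all actives have a fitted effect of over 55% in size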
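Viability by CellTiter-Glo luminescence after 48 h compound exposure at 37C of HT-1080-NT cells (750/well, RPMI, 5% FBS). % activity scaled between DMSO wells and medium-only wells, then curve-fitted and categorized by curve class.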
ALOX12 inh: inhibitors of human 12S-lipoxygenase ALOX12; Potency, µM (titrated, usually from 108 µM), without a hit: at the highest dose activity change, negative = inhibition, usual class: inhibitors; P18054; 580,000 compounds, 1.1% hits; purified 12hLO, xylenol orange hydroperoxide absorbance; note: potency is the fitted concentration of half-maximal effect
Target sequence (P18054 whole entry, looked up): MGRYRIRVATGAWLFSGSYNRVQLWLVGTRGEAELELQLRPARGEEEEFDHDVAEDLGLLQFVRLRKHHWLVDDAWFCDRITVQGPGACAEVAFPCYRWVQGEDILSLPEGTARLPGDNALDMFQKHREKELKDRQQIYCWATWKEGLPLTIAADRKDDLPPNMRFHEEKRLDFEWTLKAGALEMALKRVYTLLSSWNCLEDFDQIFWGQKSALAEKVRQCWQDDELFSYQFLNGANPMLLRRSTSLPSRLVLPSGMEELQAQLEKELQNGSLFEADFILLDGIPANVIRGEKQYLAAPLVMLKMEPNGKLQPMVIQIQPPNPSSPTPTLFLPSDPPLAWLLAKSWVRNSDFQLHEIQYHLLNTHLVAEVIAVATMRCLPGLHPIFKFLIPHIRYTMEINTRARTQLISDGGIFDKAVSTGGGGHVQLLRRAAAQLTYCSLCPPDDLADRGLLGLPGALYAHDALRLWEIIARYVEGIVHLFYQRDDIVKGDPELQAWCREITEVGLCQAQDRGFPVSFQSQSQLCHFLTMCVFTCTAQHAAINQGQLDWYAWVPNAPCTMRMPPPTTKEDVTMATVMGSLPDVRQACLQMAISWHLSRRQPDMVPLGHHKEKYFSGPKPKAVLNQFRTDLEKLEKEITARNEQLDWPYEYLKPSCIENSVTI
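Hydroperoxide product was detected by ferrous iron/xylenol orange as the 573 to 405 nm absorbance ratio. Arachidonic acid at 40 uM (final) was turned over for 30 min at room temperature by 150 nM human 12hLO, pH 7.0 Hepes buffer, after 15 min compound preincubation.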
TDP1 cell noCPT: qHTS for Inhibitors of human tyrosyl-DNA phosphodiesterase 1 (TDP1): qHTS in cells in absence of CPT; 420,000 compounds, 15% hits; Potency, µM (series often up to 46.2 µM), for inactives: at the top dose activity change, negative = growth inhibition, actives largely listed as inhibitors; DT40 Tdp1-/- hTDP1 cells, no CPT, ATP luminescence, 48 h; note: potency is the fitted concentration of half-maximal effect; nearly all actives have a fitted effect of over 55% in size
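Camptothecin absent (DMSO only). Human TDP1-complemented DT40 knockout cells, 400 cells/well, 37 °C for minimum 48 hr; ATP measured via CellTiter-Glo, 30 min dark incubation, luminescence.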
HT1080 IDH1KD tx: HT-1080 IDH1 knockdown cell toxicity (counter line) | Potency, µM (highest dose often 46.1 µM), for inactives: top-dose activity, negative = toxicity, most hits filed as cytotoxic | 360,000 compounds, 2% hits | HT-1080 IDH1 knockdown viability, ATP luminescence, 48 h;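 note: potency is the fitted concentration of half-maximal effect; 0% = DMSO wells and -100% = cell-free medium wells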
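% activity derives from luminescence (CellTiter-Glo), normalised to DMSO and no-cell wells. HT-1080-IDH1KD cells, 750/well, had 48 h compound exposure at 37 °C.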
* hit, by the source's call; i = inactive; ? = inconclusive; · = no result shown; ! = not confirmed by another sample; [ ] = dose if it differs, or a comment. The entries come from a sample that favours hits as a whole. Unless noted, calls come from the whole dose curve; as a rule, active = well fitted curve in the direction sought with a large enough effect; inconclusive = small, poorly fitted or top-dose-only effect, or another doubt; inactive = no such curve, though single readings can be large; an effect the other way counts as inactive or inconclusive. Unless noted, % is set by controls: 0 for no effect and ±100 for the full control effect.

SMILES	TDP1 cell CPT	IL-1B inflam inh	HT1080-NT tox	ALOX12 inh	TDP1 cell noCPT	HT1080 IDH1KD tx
CC(=O)N1CCC(N2C[C@@H](F)[C@@H](OCc3nc4ccccc4o3)C2)CC1	·	·	·	70%[176 µM]	·	·
O=C(NCc1ccccc1)c1cnc2n1CCN(Cc1ccccc1F)CC2	·	·	·	15%[176 µM]	·	·
Oc1cccc(C=NCc2ccccc2)c1O	?	27	-18%	-36%	?	-15%
Cc1ccc(NC(=O)c2ccc3nc(Cc4ccccc4)oc3c2)cc1F	?	·	·	?	-14%	·
COC(=O)c1cc2occc2n1Cc1cccc(OC)c1	·	·	·	26%	·	·
c1ccc(-c2oc3ncnc(NCCCN4CCOCC4)c3c2-c2ccccc2)cc1	?	-22	-13%	?	23µM*	-11%
O=C(CSc1nc(=O)n(Cc2cccnc2)c2c1CCC2)N1CCCCC1	·	·	·	-24%	·	·
C[C@H](c1ccccc1)N1C[C@H](COCc2ccccc2)Oc2cc(N3CCC[C@@H]3CO)ccc2S1(=O)=O	?	?	?	?	?	-29%
COc1ccc(-c2cn[nH]c2-c2ccc(OCc3ccccc3F)cc2O)cc1OC	29µM*	?	29µM*	?	12µM*	18µM*
O=S1(=O)N[C@H](c2ccccc2)C[C@H](c2ccc(C(F)(F)F)cc2)O1	15µM*	-7	-1%	-3%	?	0%
COc1ccc(-c2csc(C(O)c3cccc(OC)c3)n2)cc1 (stereo not drawn)	12µM*	10	-18%	1%	?	?
COc1ccc2[nH]c(S(=O)Cc3ncc(C)c(OC)c3C)nc2n1 (stereo not drawn)	?	·	·	·	27µM*	·
O=C(Nc1cc(S(=O)(=O)N2CCCCC2)ccc1O)c1ccccc1NS(=O)(=O)c1ccc(F)cc1	-20%	-56*!	?	?	-26%	?
CC(=O)Nc1ccc(C(=O)Nc2ccc3c(c2)OCCO3)cc1	0%	-13	-7%	7%	-18%	-5%
O=C(COC(=O)C1C2CCC(C2)C1C(=O)OCC(=O)c1ccc(OC(=O)c2ccco2)cc1)c1ccc(OC(=O)c2ccco2)cc1 (stereo not drawn)	·	·	·	13%	·	·
CCn1c(CN2CCCCC2)nc2cc(NC(=O)COc3ccccc3C(C)(C)C)ccc21	-14%	·	·	-7%	-19%	·
COc1ccccc1CC(=O)Nc1ccc(-c2noc(COc3cccc(C)c3C)n2)cc1	18µM*	-8	1%	-10%[57.4 µM]	13µM*	-6%
CCOc1ccc(NC(=O)Cn2cc(C(=O)c3ccco3)c3ccccc32)cc1	-28%	29	2%	-20%	?	7%
Cc1cc(C(=O)NNC(=O)Nc2ccc(Cl)cc2)no1	18%	13	12%	253%	9%	0%
CC(C)Cc1nc2oc3c(N4CCN(CCO)CC4)ncnc3c2c2c1CCCC2	13µM*	-7	7%	-15%	13µM*	9%
Cc1ccc(CNC(=S)NCCN(C)C)cc1	·	·	·	-10%	·	·
COc1ccc(CCCCCCOCc2ccccc2)cc1	-3%	0	-5%	6%	15%	9%
COc1cccc(NC2c3ccccc3C(=O)N2Cc2ccco2)c1 (stereo not drawn)	21µM*	0	-5%	9%	23µM*	-2%
Cc1cc(C(=O)N/N=C/c2cccnc2)c(C)o1	-7%	7	13%	i	-16%	11%
O=Cc1ccc(Cl)cc1	13%	·	·	·	-8%	·
SMILES	TDP1 cell CPT	IL-1B inflam inh	HT1080-NT tox	ALOX12 inh	TDP1 cell noCPT	HT1080 IDH1KD tx
Cc1cccc(CN2CCN(CC(=O)NCCCN3CCN(c4ccc(F)cc4)CC3)C2=O)c1	11µM*	-56*	-20%	-9%	?	?
CCn1cc(C(=O)O)c(=O)c2cnc(N3CCN(C(=S)NC(=O)c4ccccc4)CC3)nc21	-16%	?	?	-1%	-10%	1%
Cc1nn(-c2ccccc2)c(C)c1/C=N/NC(=O)CSc1nnc(-c2ccccc2)n1-c1ccc(Cl)cc1	?	?	1%	-3%	26µM*	-16%
OC(CN1CCN(C(c2ccccc2)c2ccccc2)CC1)c1ccc(Br)cc1 (stereo not drawn)	18µM*	-1	1%	?	?	0%
C=CCNC(=S)N/N=C/c1ccc(N(CC)Cc2ccccc2)cc1	21µM*	-6	-15%	50µM*	18µM*	?
CC1=C(C(=O)N2CCCC(C(=O)c3cccc4ccccc34)C2)OCCO1 (stereo not drawn)	?	?	-4%	15%	16µM*	-10%
N#CC(C(=O)CCc1ccccc1)C(=O)NC1CCCCC1 (stereo not drawn)	·	·	·	-22%	·	·
O=C(NCCC1CCCCC1)c1ccc2nccn2c1	·	·	·	48%[176 µM]	·	·
CCOc1ccc(CC(=NCCc2ccccc2)C2=C(O)CC(C)(C)CC2=O)cc1OCC	15µM*	-66*	0%	0%	16µM*	-1%
CC(=O)N1c2ccc(S(=O)(=O)N3CCC(C(=O)Nc4cccc(C)c4)CC3)cc2CC1C (stereo not drawn)	16µM*	21	-1%	11%	?	-8%
O=C(CCl)Nc1ccc(S(=O)(=O)NC2=NCCCCC2)cc1	18µM*	-96*	?	-4%	13µM*	18µM*
COc1ccc(/C=N/n2cnc3scc(-c4cccs4)c3c2=O)cc1OC	18µM*	8	8%	8%	?	20%
O=C(CCC1CCCC1)NNC(=O)c1ccccc1O	?	12	-17%	4%	?	-14%
O=C(COC(=O)c1ccccc1Nc1ccccc1)c1ccccc1	-16%	-60*	-3%	2%	-25%	-23%
COc1cc2c(NC3CCN(C)CC3)nc(N3CCCCC3)nc2cc1OCCOCCN(C)C	11µM*	·	·	·	?	·
OCCOCCn1c(C(CO)Nc2nc(-c3ccccc3Br)cs2)nc2ccccc21 (stereo not drawn)	?	7	1%	3%	-22%	1%
Cc1nc2sc(-c3ccccc3)nn2c(=O)c1Br	23µM*	1	-2%	3%	?	1%
CC(C)(C)C(=O)Nc1cccc(NCC(=O)NC2(C#N)CCCC2)c1	·	·	·	2%	·	·
